We go through 19 compounds from PubChem BioAssay (Tox21).

Assay [1] in a line: qHTS RealTime-Glo MT Cell Viability Assay in HEK293 cells - 16 hour (AID 1224872). Also: nearly all actives have a fitted effect of over 50% in size. As to activity change, negative = cytotoxicity: top concentration of the series differs between compounds. The method in brief:
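Viability tracked continuously by luminescence as live cells reduce a prosubstrate for NanoLuc; HEK293 cells preincubated 5 h, compound-treated at 37 C, and read at 0, 8, 16, 24, 32 and 40 h.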
(In general: Quantitative high-throughput screening tests each substance at several concentrations.)

Assay [2] in a line: qHTS RealTime-Glo MT Cell Viability Assay in HepG2 cells - 8 hour (AID 1224873). Also: nearly all actives have a fitted effect of over 55% in size. The method in brief: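 Real-time viability: cells seeded at 600 per well together with NanoLuc and cell-permeant prosubstrate, compounds added after 5 h incubation. Luminescence tracked at 0, 8, 16, 24, 32 and 40 h of exposure.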
A short description of assay [3]: qHTS RealTime-Glo MT Cell Viability Assay in HEK293 cells - 40 hour (AID 1224874). Also: nearly all actives have a fitted effect of over 50% in size. Conditions: RealTime-Glo luminescence; max response: stronger effect = lower value. The method in brief:
(§1)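 Kinetic, non-lysing viability readout. Seed HEK293 (600/well) with reagent, incubate 5 h at 37 C/5% CO2, pin 23 nL compound in DMSO, incubate at 37 C, read luminescence at 0, 8, 16, 24, 32, 40 h.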

The nature of assay [4]: A CellTox Green Cytotoxicity Assay to monitor cytotoxicity in HEK293 cells - 24 hour (AID 1224875). Also: nearly all actives have a fitted effect of over 45% in size. As to activity change: series mostly up to about 77 µM. The essentials: (§2)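 Real-time, in one plate: 600 HEK293 cells/well with dead-cell DNA dye, pinned compound after 5 h, 37 C incubation over 40 h; viable cells give no appreciable fluorescence.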
Assay [5] is described as follows: A CellTox Green Cytotoxicity Assay to monitor cytotoxicity in HepG2 cells - 16 hour (AID 1224876). Also: nearly all actives have a fitted effect of over 45% in size. The method in brief: (§3)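 Cytotoxicity was tracked as dead-cell DNA fluorescence in HepG2 cells treated with test compounds at 37 C; each time-point value comes from one kinetic series spanning 0, 8, 16, 24, 32 and 40 h.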
Assay [6] in a line: qHTS RealTime-Glo MT Cell Viability Assay in HepG2 cells - 32 hour (AID 1224877). Also: nearly all actives have a fitted effect of over 55% in size. The essentials: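 Viability was tracked continuously by NanoLuc luminescence from prosubstrate reduced by living HepG2 cells, at successive time points over 40 h of compound exposure. Cells with reagent were preincubated 5 h at 37 °C before compound addition.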
Assay [7] is described as follows: A CellTox Green Cytotoxicity Assay to monitor cytotoxicity in HepG2 cells - 24 hour (AID 1224878). Also: nearly all actives have a fitted effect of over 45% in size. The essentials: as §3
Assay [8] can be described thus: A CellTox Green Cytotoxicity Assay to monitor cytotoxicity in HepG2 cells - 40 hour (AID 1224879). Also: nearly all actives have a fitted effect of over 40% in size. The essentials:
as §3

Assay [9] can be described thus: qHTS RealTime-Glo MT Cell Viability Assay in HEK293 cells - 0 hour (AID 1224880). Also: nearly all actives have a fitted effect of over 45% in size. As to activity change, negative = cytotoxicity: top concentration of the series differs between compounds. The essentials:
as §1

Assay [10] in a line: A CellTox Green Cytotoxicity Assay to monitor cytotoxicity in HEK293 cells - 32 hour (AID 1224881). Also: nearly all actives have a fitted effect of over 40% in size. The method in brief:
as §2

Records with an inconclusive call do not appear. Unmarked numbers belong to inactive results. Active and inactive are the calls of the source. Calls follow the shape of the dose curve; as a rule, active = well fitted curve in the direction sought with a large enough effect in the repeat runs; inconclusive = weak or mixed curves; inactive = no such curve, though single readings can be large; an effect the other way counts as inactive or inconclusive.
% is scaled to controls: 0 for no effect and ±100 for the full control effect; potency is read from the fitted curve at half-maximal effect.

With `Oc1c(Br)cc(Br)c2cccnc12`, the Potency entry in assay [1], in [2], in assay [4], in assay [5], in assay [6] and in [7] was “inactive” each time. Also, the Potency result in assay [8], in assay [9] and in assay [10] was “inactive” throughout. Also, the Potency in assay [3] is 19 µM (active).

Turning to `CN1[C@@H]2CC[C@@H]1CC(OC(=O)C(CO)c1ccccc1)C2` (some centres undefined), the Potency result in [1], in assay [2], in [4], in assay [5], in assay [6] and in [7] was “inactive” in each case. Further, the Potency entry in assay [8] and in assay [9] was “inactive” throughout. Further, the max response in assay [3] is -6.75%.

Regarding `CO[Si](CCCNCCNCCN)(OC)OC`, the Potency entry in assay [1], in assay [2], in assay [4], in assay [5], in assay [6] and in [7] was “inactive” in each case. Also, the Potency result in [8], in assay [9] and in [10] was “inactive” each time. In addition, the max response in [3] was 4.89%.

With `C=CC(C)(CCC=C(C)C)OC(=O)/C=C/c1ccccc1` (centres undefined), the Potency result in assay [1], in assay [2], in [6] and in assay [9] was “inactive” each time. The max response in [3] is -2.78%. Moreover, the Potency was 27.5 µM (active) in assay [4]; 27.5 µM (active) in [5]; 38.9 µM (active) in assay [7]; 43.6 µM (active) in assay [8]; 38.9 µM (active) in [10].

As for `Cc1c(C(=O)O)cccc1[N+](=O)[O-]`, the Potency result in assay [1], in [2], in [4], in assay [5], in assay [6] and in assay [7] was “inactive” each time. For the same compound, the Potency result in [8], in assay [9] and in [10] was “inactive” throughout. Moreover, in [3], the max response is -5.1%.

As for `CCc1ccc(C)nc1`, the Potency result in assay [1], in [2], in [4], in assay [5], in [6] and in assay [7] was “inactive” in each case. For the same compound, the Potency result in [8], in [9] and in assay [10] was “inactive” in each case. The max response in [3] was -9.25%.

In the case of `CC[N+](CC)(CC)Cc1ccccc1`, the Potency entry in [1], in [2], in [4], in assay [5], in assay [6] and in assay [7] was “inactive” each time. The Potency entry in assay [8], in assay [9] and in [10] was “inactive” throughout. Besides, in [3], the max response is 3.38%.

`CO[C@H]1C=CO[C@@]2(C)Oc3c(C)c(O)c4c(O)c(cc(O)c4c3C2=O)NC(=O)/C(C)=C\C=C/[C@H](C)[C@H](O)[C@@H](C)[C@@H](O)[C@@H](C)[C@H](OC(C)=O)[C@@H]1C`: the Potency result in assay [1], in assay [2], in [4], in [5], in assay [6] and in assay [7] was “inactive” in each case. Further, the Potency entry in assay [8] and in assay [10] was “inactive” throughout. The max response in [3] was -22.2%. In addition, in assay [9], the Potency is 17.5 µM (active).

On to `N#CSCSc1nc2ccccc2s1`, for which the Potency in [1] was 15.5 µM (active); in assay [2] it was 49 µM (active); in assay [3], 19.5 µM (active); in [4] it was 11 µM (active); in assay [5], 54.9 µM (active); in assay [6], 30.9 µM (active). In addition, the Potency was 43.6 µM (active) in [7], 21.9 µM (active) in [8] and 12.3 µM (active) in assay [10]. In assay [9], the Potency result is “inactive”.

Regarding `CN1CN(C)CN(C)C1`, the Potency entry in [1], in assay [2], in [4], in [5], in [6] and in [7] was “inactive” in each case. Further, the Potency entry in assay [8], in assay [9] and in assay [10] was “inactive” each time. The max response in [3] is -12.7%.

Turning to `NC(=O)c1ccccc1N`, the Potency result in assay [1], in assay [2], in [4], in assay [5], in assay [6] and in assay [7] was “inactive” each time. Also, the Potency result in [8], in assay [9] and in [10] was “inactive” throughout. Also, in assay [3], the max response is -1.93%.

Regarding `CCC(C)c1ccccc1` (centres undefined), the Potency entry in [1], in assay [2], in assay [4], in [5], in assay [6] and in assay [7] was “inactive” each time. For the same compound, the Potency result in [8], in [9] and in assay [10] was “inactive” each time. Further, the max response in assay [3] was 6.63%.

As for `CCOC(=O)CC(C)O` (centres undefined), the Potency entry in [1], in assay [2], in assay [4], in assay [5], in assay [6] and in assay [7] was “inactive” throughout. Also, the Potency entry in assay [8], in assay [9] and in assay [10] was “inactive” throughout. Moreover, the max response in assay [3] is 5.55%.

Regarding `CCOC(/C=C(\C)CCC=C(C)C)OCC`, the Potency entry in [1], in [2], in assay [4], in assay [5], in assay [6] and in assay [7] was “inactive” each time. The Potency result in [8], in assay [9] and in assay [10] was “inactive” each time. Further, the max response in [3] was 9.38%.

As for `CC1=CCC(=O)O1`, the Potency result in [1], in [2], in assay [4], in assay [5], in [6] and in assay [7] was “inactive” each time. Also, the Potency entry in [8], in assay [9] and in assay [10] was “inactive” each time. Also, the max response in [3] was 8.04%.

For the compound `CC(C)=C1CC[C@@H](C)CC1=O`, the Potency entry in [1], in assay [2], in [4], in [5], in assay [6] and in [7] was “inactive” throughout. Moreover, the Potency entry in [8], in assay [9] and in assay [10] was “inactive” each time. Further, the max response in [3] was 0.14%.

Take `C#CC(O)CCC` (centres undefined): the Potency entry in [1], in assay [2], in assay [4], in assay [5], in assay [6] and in [7] was “inactive” throughout. Also, the Potency entry in assay [8], in assay [9] and in assay [10] was “inactive” throughout. Further, the max response in assay [3] is 0.0439%.

Consider `CCCCCCCCCCc1ccccc1`, for which the Potency entry in assay [1], in assay [2], in [4], in [5], in assay [6] and in [7] was “inactive” throughout. Besides, the Potency entry in assay [8], in assay [9] and in assay [10] was “inactive” throughout. In [3], the max response was -5.33%.

Turning to `C=C/C=C/C=C/CCCCC`, the values for the activity change, negative = cytotoxicity in assay [1] and in assay [9] were 13.8% [at 15.8 µM] and 0.841% [at 15.8 µM], respectively. Also, in assay [2], the viability change, negative = cytotoxic is -19.2% [at 15.8 µM]. In [3], the max response was -0.0339%. Besides, the activity change in assay [4] is 1.62% [at 15.8 µM, stronger effect = higher value]. Further, the cytotoxicity increase in [5] was -3.81% [at 15.8 µM]; in assay [8], -4.48% [at 15.8 µM]; in assay [10], 13.2% [at 15.8 µM]. Besides, in [6], the activity change, negative = cytotoxic was 7.06% [at 15.8 µM]. Further, the cytotoxicity in assay [7] is -3.54% [at 15.8 µM].
